Compounds without any hit were thinned out: in the full panel of roughly 79,000, 15% have a hit. Values without a mark were called inactive. Active and inactive are the calls of the source. No stated cut-off is given here; in the data, active means growth inhibition above about 70%; inactive means the rest.
Tests used:
[1] = NCI Yeast Anticancer Drug Screen. Data for the rad14 strain (AID 159);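 further: 0% = growth of vehicle-treated control cultures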; conditions: S. cerevisiae rad14 strain growth inhibition, stronger effect = higher value
How it was run: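 Yeast cells carrying a defined DNA-repair defect were exposed to compounds, and growth inhibition was calculated relative to vehicle-treated control cultures.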

[2] = NCI Yeast Anticancer Drug Screen. Data for the sgs1 mgt1 strain (AID 161);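 further: 0% = growth of cultures given vehicle only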; conditions: S. cerevisiae sgs1 mgt1 strain, stronger effect = higher value
How it was run: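 Read-out: growth inhibition vs vehicle controls. Cells: mutant yeast strain deficient in DNA damage repair.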

[3] = NCI Yeast Anticancer Drug Screen. Data for the CLN2oe strain (AID 163);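 further: 0% = growth of vehicle-only control cultures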; conditions: S. cerevisiae CLN2oe strain, stronger effect = higher value
How it was run: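 Inhibition relative to vehicle-treated yeast is reported. Cells: strain with genetic alteration in cell-cycle control, grown with compound.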

[4] = NCI Yeast Anticancer Drug Screen. Data for the cln2 rad14 strain (AID 165);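 further: 0% = growth equal to vehicle treated cultures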; conditions: S. cerevisiae cln2 rad14 strain, stronger effect = higher value
How it was run: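 Each compound was tested on cln2 rad14 yeast. Inhibition of growth was calculated against vehicle-exposed controls.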

[5] = NCI Yeast Anticancer Drug Screen. Data for the bub3 strain (AID 167); conditions: S. cerevisiae bub3 mutant strain, stronger effect = higher value
How it was run: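 Compounds were applied to a genetically altered yeast strain carrying a cell-cycle control defect. Growth inhibition was scored against vehicle-treated controls.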

[6] = NCI Yeast Anticancer Drug Screen. Data for the wt2 strain (AID 169);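 further: 0% = growth of vehicle-treated yeast cultures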; conditions: S. cerevisiae wt2 strain growth inhibition, stronger effect = higher value
How it was run: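 Inhibition of yeast growth was determined after compound treatment, normalised to controls receiving only vehicle.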

[7] = NCI Yeast Anticancer Drug Screen. Data for the mlh1 strain (AID 171);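 further: 0% = growth of vehicle-treated control cultures of the same strain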; conditions: S. cerevisiae mlh1 strain growth inhibition, stronger effect = higher value
How it was run: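 Vehicle-normalised growth inhibition of a repair- or checkpoint-altered yeast strain following compound treatment.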

[8] = NCI Yeast Anticancer Drug Screen. Data for the mlh1 rad18 strain (AID 175); conditions: S. cerevisiae mlh1 rad18 strain growth inhibition, stronger effect = higher value
How it was run: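 Vehicle-treated cultures served as the reference for growth inhibition in a yeast strain carrying DNA damage repair alterations exposed to each compound.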

[9] = NCI Yeast Anticancer Drug Screen. Data for the rad18 strain (AID 177); conditions: S. cerevisiae rad18 mutant growth inhibition, stronger effect = higher value
How it was run: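 Test articles were incubated with altered yeast defective in DNA damage repair. Results are given as inhibition of growth versus vehicle.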

[10] = at 5.0 µM (retest, dose inferred, filed as 0.5)
[11] = at 50.0 µM (retest, dose inferred, filed as 5.0)

## CCC[CH2][Ge]([CH2]CCC)([CH2]CCC)[O]C(=O)C(OC)c1ccccc1 (centres undefined)
[1]; at 33.0 µM
  growth inhibition: 26%
[1]; at 100.0 µM
  growth inhibition: 95% (active)
[2]; [10]
  growth inhibition: 59%
[2]; [11]
  growth inhibition: 59%
[2]; at 50.0 µM
  growth inhibition: 82.8% (active)
[3]; at 1.2 µM
  growth inhibition: -6%
[3]; at 3.7 µM
  growth inhibition: 1%
[3]; at 11.0 µM
  growth inhibition: 6%
[3]; at 33.0 µM
  growth inhibition: 41%
[3]; at 100.0 µM
  growth inhibition: 98% (active)
[4]; [10]
  growth inhibition: 18%
[4]; [11]
  growth inhibition: 18%
[4]; at 50.0 µM
  growth inhibition: 66.5%
[5]; at 1.2 µM
  growth inhibition: -6%
[5]; at 3.7 µM
  growth inhibition: -4%
[5]; [10]
  growth inhibition: 10%
[5]; at 11.0 µM
  growth inhibition: 12%
[5]; at 33.0 µM
  growth inhibition: 54%
[5]; [11]
  growth inhibition: 10%
[5]; at 50.0 µM
  growth inhibition: 76% (active)
[5]; at 100.0 µM
  growth inhibition: 97% (active)
[6]; at 1.2 µM
  growth inhibition: -3%
[6]; at 3.7 µM
  growth inhibition: -4%
[6]; at 11.0 µM
  growth inhibition: 0%
[6]; at 33.0 µM
  growth inhibition: 48%
[6]; at 100.0 µM
  growth inhibition: 98% (active)
[7]; at 1.2 µM
  growth inhibition: -4%
[7]; at 3.7 µM
  growth inhibition: -5%
[7]; at 11.0 µM
  growth inhibition: -1%
[7]; at 33.0 µM
  growth inhibition: 60%
[7]; at 100.0 µM
  growth inhibition: 98% (active)
[8]; [10]
  growth inhibition: 39%
[8]; [11]
  growth inhibition: 39%
[8]; at 50.0 µM
  growth inhibition: 78% (active)
[9]; at 1.2 µM
  growth inhibition: 5%
[9]; at 3.7 µM
  growth inhibition: 4%
[9]; at 11.0 µM
  growth inhibition: 22%
[9]; at 33.0 µM
  growth inhibition: 80% (active)
[9]; at 100.0 µM
  growth inhibition: 98% (active)
